Source: PubChem
HCV inh: qHTS Assay for Inhibitors of Hepatitis C Virus (HCV). 3.4% of 340,000 active. AID 651820, 2012. Potency, µM (series often up to 41.8 µM), for the others: at the top dose activity change, negative = inhibition, actives largely listed as inhibitors. Huh7.5.1 HCVcc-Cre infection, luciferase reporter, 44 h; active = well fitted inhibition curve with a large enough effect; inconclusive = small, poorly fitted or top-dose-only effect, or another doubt; inactive = no such curve, though single readings can be large or run the other way; note: potency is the fitted concentration of half-maximal effect
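Cells (1,000/well) were plated 4 h before compound, then infected with HCVcc-Cre virus (~0.5 moi). After 44 h further culture, infection was read as luciferase luminescence following a 15 min substrate incubation at room temperature.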
Vaccinia mCherry: qHTS for Stage-Specific Inhibitors of Vaccinia Orthopoxvirus: mCherry Reporter Primary qHTS. Potency, µM (highest dose often 36.5 µM), inactives show at the highest dose activity change, negative = inhibition, hits mostly inhibitors. 0.63% of 310,000 active. AID 720579, 2013. Vaccinia virus mCherry reporter infection, fluorescence; calls by dose curve; tested in A549 cells; note: potency is the fitted concentration of half-maximal effect; nearly all actives have a fitted effect of over 35% in size
HCMV inh: qHTS Assay for inhibitors of the human cytomegalovirus (HCMV); HFF cells, HCMV-luciferase reporter, 72 h; hits give low values; activity change, negative = inhibition, % at 57.5 µM; 4.5% of 410,000 active; AID 1259415, 2018; in the data active = activity change below about -60%; inconclusive = no clear call, values can overlap the other calls; inactive = above about -39%
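Steps: HFFs plated, 16 h 37C; compounds added; HCMV-luciferase added to MOI 1 PFU/cell; 72 h 37C; OneGlo reagent, 5 min room temperature; luminescence read, normalized to controls.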
VACV Venus inh: qHTS for Stage-Specific Inhibitors of Vaccinia Orthopoxvirus: Venus Reporter Primary qHTS; Vaccinia virus Venus reporter expression, fluorescence; Potency, µM (series often up to 36.5 µM), inactives show at the top dose activity change, negative = inhibition, actives largely listed as inhibitors; 0.46% of 330,000 active; calls by dose curve; tested in A549 cells; note: potency is the fitted concentration of half-maximal effect; nearly all actives have a fitted effect of over 30% in size
FMDV antiviral: High Throughput Screening for Foot and Mouth Disease Virus Antivirals; FMDV antiviral cell-based qHTS; Potency, µM (highest dose often 57.9 µM), without a hit: top-dose activity change, negative = inhibition, most hits filed as inhibitors; 1.2% of 410,000 active; AID 1159524, 2015; calls by dose curve; tested in HEK293T cells; note: read-out not given here; potency is the fitted concentration of half-maximal effect; nearly all actives have a fitted effect of over 45% in size
Active calls of the source: *; i = inactive; ? = inconclusive; nt = no result given; [ ] = dose if it differs, or a comment. A selection: hits, their analogues and other compounds. The true share with any hit is near 7.3%. % is set by controls: 0 for no effect and ±100 for the full control effect.

SMILES	HCV inh	Vaccinia mCherry	HCMV inh	VACV Venus inh	FMDV antiviral
CN(C)c1ccc(-c2c3ccccc3nc3ccccc23)cc1	nt	15%	nt	5%	nt
COC(=O)c1c(-c2ccccc2)csc1NC(=O)c1c(-c2ccccc2)noc1C	?	6.3µM*	-79*	19%	?
Cc1ccc(-c2nnn(CC(=O)N(Cc3ccco3)C(C(=O)NC(C)(C)C)c3ccc(C)o3)n2)o1 (centres undefined)	11µM*	?	-24	?	-18%
CCOc1ccc(NC(=O)CSc2nc3ccsc3c(=O)n2C(C)CC)cc1 (centres undefined)	nt	-12%	4	-9%	-22%
O=c1[nH]c2cc3c(cc2cc1C(c1nnnn1Cc1ccccc1)N1CCCc2ccccc21)OCO3 (centres undefined)	16%	nt	-85*	nt	32%
CCN(CC)S(=O)(=O)c1ccc(-c2nnc(SCc3nnc(-c4ccc(C)cc4)o3)o2)cc1	-11%	0.0011µM*	-30	?	4%
CC1CN(S(=O)(=O)c2ccc(C(=O)Nc3nc(-c4cc5ccccc5o4)cs3)cc2)CC(C)O1 (centres undefined)	?	?	-26	-10%	?
O=C1c2ccccc2C(=O)c2c1ccc1c(=O)n(-c3ccccc3)[nH]c21	?	-11%	-65*	-2%	-23%
CC1(C(=O)Nc2ccc3c(c2)OCCO3)CCC(=O)N1C1CCN(Cc2ccccc2)CC1 (centres undefined)	nt	20%	-16	5%	-4%
CC(C)C[C@H]1COc2c(Cl)cccc2S(=O)(=O)N1Cc1cccc(Cl)c1	nt	nt	-17	nt	nt
CC(=O)NCCCc1ccc(C(=O)COC(=O)CNC(=O)c2ccc3ccccc3c2)cc1	nt	-6%	nt	-9%	nt
O=c1ccn([C@@H]2O[C@H](CNCc3cccn3-c3nccs3)[C@@H](O)[C@H]2O)c(=O)[nH]1	nt	20%	-4	5%	0%
CCNC(=O)CC1C(=O)N(C)C(=S)N1NC(=O)c1ccc(Cl)cc1 (centres undefined)	19%	-20%	-19	-9%	-3%
Cn1c(=O)c(=O)n(C)c2cc(S(=O)(=O)CCC(=O)Nc3c(F)c(F)c(F)c(F)c3F)ccc21	21%	nt	-28	nt	-8%
CCn1c(SCC(=O)c2cccs2)nnc1-c1cccs1	18%	-13%	42	-2%	55%
CCOc1ccccc1N(C(=O)CNC(=O)c1ccco1)C(C(=O)NC1CCCC1)c1ccncc1 (centres undefined)	-8%	-8%	-61*	-2%	0%
CCn1c(=O)cc(OCC(=O)N(C)c2ccc(OC)cc2)c2ccccc21	nt	-10%	-72*	-3%	-15%
COc1cc(/C=C2/C(=O)c3cccc([N+](=O)[O-])c3C2=O)c(Br)cc1O	-22%	-4%	16	-16%	3.5µM*
CCOc1cc(NC(=O)CCl)c(OCC)cc1NC(=O)CCl	?	-12%	?	1%	?
COc1ccc(-c2nc3ncccc3n2O)cc1	9%	-6%	nt	-10%	28%
O=C1NC(Cc2ccc(O)cc2)c2nc3ccc(F)cc3c(=O)n2-c2ncccc21 (centres undefined)	nt	-11%	-8	-16%	-35%
CCc1ccc(CNC(=O)CN2C(=O)c3cccnc3Oc3ccc(Cl)cc32)cc1	nt	-9%	0	-6%	-20%
O=c1[nH]c(=O)n(Cc2ccc(Oc3ccccc3)cc2)cc1Br	nt	nt	-37	nt	nt
Cc1sc2ncnc(N/N=C/c3cccc(O)c3)c2c1C	?	-5%	?	-23%	-5%
COc1ccc(C(=O)NC2CCCCCC2)cc1S(=O)(=O)N1CCCC1	5%	-2%	-63*	-13%	47%
SMILES	HCV inh	Vaccinia mCherry	HCMV inh	VACV Venus inh	FMDV antiviral
CN(Cc1ccccc1)C(=O)c1ccc2c(c1)N(Cc1ccc(Cl)cc1)C(=O)c1ccccc1S2=O (centres undefined)	nt	?	?	-22%	0%
Cc1c(Br)cccc1NC(=O)C1(C)CCN1C(C)C (centres undefined)	nt	33%	-80*	6%	-9%
CC[C@H](CO)Nc1nc(Nc2cccc(Cl)c2)c2ncn(C(C)C)c2n1	?	?	-65*	10µM*	7%
C/C(=N\Nc1ncnc2sc(C)c(C)c12)c1ccccn1	?	5µM*	-102*	-21%	17%
CC(=O)COC(=O)c1ccc2noc(-c3ccccc3)c2c1	-18%	i	-68*	-18%	-2%
CC(C)CCNc1nnnc2c1sc1nc(N3CCOCC3)c3c(c12)CC(C)(C)SC3	-2%	i	6	-8%	-28%
Cc1ccc(C(O)(C(=O)NNc2ccccn2)c2ccc(C)cc2)cc1	-17%	-2%	?	-5%	-18%
O=C(c1ccc2c(c1)OCO2)c1cn(Cc2ccc(Cl)cc2)c2ccc(F)cc2c1=O	nt	-20%	-9	-18%	-24%
CCOC(=O)N1CCN(Cc2ccc3c(c2)CN(C(=O)c2cc(-c4ccccc4)no2)CCO3)CC1	nt	-26%	nt	-29%	25µM*
CCN(CC)S(=O)(=O)c1cc(NC(=S)NC(=O)C2CCCC2)ccc1C	3.2µM*	nt	-72*	nt	-28%
O=C(NCCN1CCN(S(=O)(=O)c2ccccc2)CC1)C(=O)Nc1ccc(F)cc1	-12%	7%	28	17%	-15%
[O-][n+]1c2c(c3c4non(O)c4ccc31)CCCC2	-23%	-4%	-97*	-2%	nt
CCn1c(SCC(=O)Nc2sc3c(c2C#N)CCCC3)nnc1-c1ccncc1	?	i	58	?	-8%
O=C(Oc1ccc(C(=S)N2CCOCC2)cc1)c1ccc([N+](=O)[O-])cc1[N+](=O)[O-]	7%	nt	5	nt	-11%
COc1ccc(Oc2nnc(-c3ccc(C)cc3)c3ccccc23)cc1	22%	-13%	-27	-12%	nt
COC(=O)C(C(=O)OC)C(C(=O)OC)C(C(=O)OC)C(=O)OC	5%	-7%	-88*	-8%	-22%
Cc1ccc(CN2CCOc3ccc(CN4CCC(O)(c5cccnc5)CC4)cc3C2)cc1	nt	-28%	nt	-21%	?
OCCCn1c(-c2ccc(F)cc2)csc1=Nc1ccc(F)cc1	nt	-23%	-8	-13%	0%
Cc1cccc(N=Nc2ccc(O)c3ncccc23)c1	5.6µM*	14µM*	-102*	?	6%
O=C(O)Cn1c2ccccc2c2ccccc21	4µM*	-15%	-11	1%	-5%
Cc1oc2c(C)c3oc(=O)c(CCC(=O)NCCCn4ccnc4)c(C)c3cc2c1C	10µM*	-15%	-37	-6%	-13%
Cc1cccc(-c2nc3c(s2)CCc2onc(-c4ccc(Br)cc4)c2-3)c1	6%	-8%	-38	-9%	9%
CCCNS(=O)(=O)c1ccc(OCC(=O)Nc2ccc3c(c2)OCCO3)c(C)c1	?	i	-5	-12%	12%
